Gli-Sufu antag: blocks Gli-Sufu signaling in a luciferase reporter; Sufu-KO-LIGHT fibroblasts, Gli luciferase reporter luminescence; inhibition, % at 5 µM; 0.74% of 340,000 active; AID 588413;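 active = inhibition above about 55%, limit read from the data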
KLF5 inhibitor: kruppel-like factor 5 inhibition. 0.23% of 290,000 active. inhibition, % at 5 µM. AID 1700. DLD-1 KLF5 promoter-luciferase reporter, luminescence;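 active = inhibition above a per-plate limit of that plate's mean compound inhibition plus 3 SD, cut at about 60% in these data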;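 also: higher means less KLF5 promoter-driven luciferase light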
Mdm2-MdmX inh: disrupts the human Mdm2-MdmX interaction; O15151+Q00987; SaOS-2 split-luciferase Mdm2/MdmX complementation, luminescence; inhibition, % at 8 µM; 3% of 330,000 active;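 active = inhibition of at least 50% at 8 µM in the primary screen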
Target sequence (O15151 whole entry, looked up): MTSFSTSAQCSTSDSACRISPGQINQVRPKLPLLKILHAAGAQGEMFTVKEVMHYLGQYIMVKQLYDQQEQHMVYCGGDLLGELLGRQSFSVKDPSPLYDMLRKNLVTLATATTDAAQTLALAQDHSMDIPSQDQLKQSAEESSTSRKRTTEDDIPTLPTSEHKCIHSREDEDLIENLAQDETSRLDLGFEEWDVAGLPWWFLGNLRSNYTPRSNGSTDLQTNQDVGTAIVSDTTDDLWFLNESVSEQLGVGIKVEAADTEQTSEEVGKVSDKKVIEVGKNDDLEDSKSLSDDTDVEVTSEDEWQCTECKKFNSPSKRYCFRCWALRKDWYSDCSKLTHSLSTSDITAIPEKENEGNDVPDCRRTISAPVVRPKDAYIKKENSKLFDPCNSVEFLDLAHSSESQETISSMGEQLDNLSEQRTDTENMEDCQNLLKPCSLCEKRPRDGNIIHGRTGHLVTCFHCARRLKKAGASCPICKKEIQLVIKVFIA
Target sequence (Q00987 whole entry, looked up): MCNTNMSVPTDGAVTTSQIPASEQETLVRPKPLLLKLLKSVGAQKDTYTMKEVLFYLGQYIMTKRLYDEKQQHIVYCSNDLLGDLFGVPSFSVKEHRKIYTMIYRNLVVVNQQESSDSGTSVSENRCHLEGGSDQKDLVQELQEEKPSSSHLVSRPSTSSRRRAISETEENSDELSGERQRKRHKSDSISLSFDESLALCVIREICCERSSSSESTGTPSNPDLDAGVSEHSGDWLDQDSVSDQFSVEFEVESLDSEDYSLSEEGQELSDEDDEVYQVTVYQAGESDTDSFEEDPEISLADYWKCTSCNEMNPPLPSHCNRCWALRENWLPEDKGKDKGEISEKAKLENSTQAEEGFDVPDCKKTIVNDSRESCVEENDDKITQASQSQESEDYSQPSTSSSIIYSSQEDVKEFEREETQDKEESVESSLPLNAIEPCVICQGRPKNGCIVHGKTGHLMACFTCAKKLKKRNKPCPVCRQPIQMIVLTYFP
Jurkat NFkB inh: lowers PMA/ionomycin-induced NF-kB signal in Jurkat cells. PMA/ionomycin-induced NF-kB luciferase reporter, luminescence. inhibition, % at 4 µM. 0.53% of 330,000 active; in the data active = inhibition above about 50%
aSyn 5UTR inh: MLPCN primary screen, SNCA 5' untranslated region | alpha-synuclein 5'UTR reporter, inhibitor activity | inhibition, % (tested at 7.5 µM) | 0.82% of 300,000 active | AID 1813; in the data active = inhibition above about 60%;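 also: H4 neuroglioblastoma cells stably carrying SNCA 5'UTR luciferase fusion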
697 NFkB inh: lowers PMA/ionomycin-induced NF-kB signal in 697 B cells; inhibition, % at 4 µM; 697 B-cell NF-kB luciferase reporter, 16 h; 0.33% of 330,000 active; in the data active = inhibition above about 35%
Gli antag conf: confirmation of Gli-SUFU pathway antagonists; inhibition, % at 5 µM; 40% of 2,500 active; AID 602428; Sufu-KO-LIGHT cells, Gli luciferase reporter, luminescence; shares compounds with Gli-Sufu antag;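 active = mean inhibition at 5 µM reaching about 45%, limit read from the data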
SufuKO cytotox: cytotoxicity counter-screen for Gli-SUFU antagonists; shares compounds with Gli-Sufu antag; Sufu-KO-LIGHT cells cytotoxicity, ATP luminescence; AID 651994; cytotoxicity, % at 5 µM; 32% of 2,500 active;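 active = mean cytotoxicity at 5 µM above about 25%, limit read from the data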;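 also: cells exposed to compound overnight for roughly 16 to 18 hours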
Wnt3a cs: Wnt3a reporter inhibition counter-screen; 20% of 2,500 active; shares compounds with Gli-Sufu antag; AID 651995; inhibition, % at 6.25 µM; Wnt-LIGHT cells, Wnt3a-driven luciferase reporter, luminescence;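 active = mean inhibition above about 25%, limit read from the data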
Large screens that a line does not name were inactive (follow-up assays come after a bar, where shown). An excerpt weighted towards active compounds, which were near 4.1% of everything screened.

O=C(COc1ccccc1)Nc1nnc(S(=O)(=O)N2CCCCC2)s1	none | Gli antag conf inactive | SufuKO cytotox inactive | Wnt3a cs inactive
CCOc1ccccc1OCC(=O)Nc1nnc(C)s1	Gli-Sufu antag 94.5 | Gli antag conf inactive | SufuKO cytotox inactive | Wnt3a cs inactive
CC(=O)NC(C)c1cc(Cl)c2cccnc2c1O (centres undefined)	none (no result: KLF5 inhibitor, aSyn 5UTR inh)
CN1C(=O)/C(=C/c2cc(C(C)(C)C)c(O)c(C(C)(C)C)c2)NC1=S	none
CSc1ccccc1C(=O)NC1CCSc2ccccc21 (centres undefined)	none
Cc1ccc(S(=O)(=O)NCc2ccncc2)cc1	Gli-Sufu antag 71 | Gli antag conf 57 | SufuKO cytotox 33 | Wnt3a cs inactive
O=C(CCNS(=O)(=O)c1cccs1)NCc1ccccc1	none
COc1ccc(-c2sc3ccccc3c2-c2ccc(O)cc2)cc1	none (no result: KLF5 inhibitor, aSyn 5UTR inh)
COC(=O)c1ccc(CNC(=O)COC(=O)CC23CC4CC(CC(Br)(C4)C2)C3)cc1	none
COc1ccc2cc([C@@H](C)C(=O)O)ccc2c1	none (no result: KLF5 inhibitor, aSyn 5UTR inh) | Gli antag conf inactive | SufuKO cytotox inactive | Wnt3a cs inactive
CC1CCN(Cc2c(C(=O)N3CCc4ccccc4C3)nc3ccc(Cl)cn23)CC1	none | Gli antag conf inactive | SufuKO cytotox 33.0 | Wnt3a cs inactive
COc1ccc(N(CC(=O)NCCSCc2ccc(C)cc2)S(=O)(=O)c2ccccc2)cc1	Gli-Sufu antag 95 | Gli antag conf inactive | SufuKO cytotox inactive | Wnt3a cs inactive
Cc1[nH][nH]c(=O)c1C(c1c(C)[nH][nH]c1=O)c1cn(Cc2ccc(F)cc2)c2ccccc12	none (no result: Mdm2-MdmX inh, Jurkat NFkB inh, aSyn 5UTR inh, 697 NFkB inh)
O=C(CNc1ccccc1)N/N=C/c1cc([N+](=O)[O-])ccc1N1CCCC1	none
COc1cc(OC)cc(C(=O)N[C@H](C(=O)OCC(=O)N2CCN(S(=O)(=O)c3ccc(C)cc3)CC2)C(C)C)c1	none (no result: KLF5 inhibitor, Mdm2-MdmX inh, Jurkat NFkB inh, aSyn 5UTR inh, 697 NFkB inh)
Cc1ccc(N(CCC#N)C(=O)COC(=O)C2CCN(S(=O)(=O)c3ccc4c(c3)OCCO4)CC2)cc1	none (no result: KLF5 inhibitor)
Cc1cccn2c(Nc3ccccc3)c(-c3ccccn3)nc12	none
COc1ccc(Oc2c(Cl)cnn(-c3ccc(C)cc3)c2=O)cc1	none
Cc1ccc([N+](=O)[O-])cc1N=Nc1c(-c2ccc([N+](=O)[O-])cc2)[nH]n(C(N)=S)c1=O	Gli-Sufu antag 58 (no result: Mdm2-MdmX inh, Jurkat NFkB inh, 697 NFkB inh) | Gli antag conf 60 | SufuKO cytotox inactive | Wnt3a cs 47
CCN1C(=O)[C@H]2[C@@H](c3ccc(-c4ccc(Cl)c(Cl)c4)cc3)N[C@@](CC(C)C)(C(=O)OC)[C@H]2C1=O	none (no result: KLF5 inhibitor)
CCc1cccc(CC)c1NC(=O)CSc1nnc(C2CC2)n1C	none
O=C1c2ccccc2CN1Cc1ccccc1	none
COC(=O)c1ccc(C(=O)OC)c(NC(=O)CSc2nnc(-c3ccccc3Cl)o2)c1	Gli-Sufu antag 98 | Gli antag conf inactive | SufuKO cytotox inactive | Wnt3a cs inactive
CCOC(=O)c1c(NC(=O)COc2cccc3c2CCN(C)C3=O)sc2c1CCC2	Gli-Sufu antag 58 | Gli antag conf inactive | SufuKO cytotox inactive | Wnt3a cs inactive
CC(C)Sc1nc(-c2ccccc2)cc(=O)[nH]1	Gli-Sufu antag 69.0 | Gli antag conf inactive | SufuKO cytotox inactive | Wnt3a cs inactive
COc1ccc(C(=O)NC2CCCc3c2cnn3-c2ccccc2F)cc1OC (centres undefined)	Gli-Sufu antag 55.6 | Gli antag conf inactive | SufuKO cytotox inactive | Wnt3a cs inactive
Cc1cc(N2CCCC2=O)cc(C)c1S(=O)(=O)NCCOc1ccc(C(C)(C)C)cc1	Gli-Sufu antag 75 | Gli antag conf 72 | SufuKO cytotox 44 | Wnt3a cs inactive
CC(=O)Nc1ccccc1C(=O)C(=O)Nc1ccc(C)c(C)c1	none
COc1ccc(Nc2c3ccccc3nc3ccccc23)cc1	none | Gli antag conf 56 | SufuKO cytotox 31 | Wnt3a cs inactive
CC(C)NC(=O)c1ccc2c(=O)n(C3CCCC3)c(=S)[nH]c2c1	none
O=C(NC(=S)Nc1ccc2[nH]c(=O)[nH]c2c1)c1ccccc1[N+](=O)[O-]	none
COc1ccc(CCNC(=O)CCc2cc(OC)c(OC)c(OC)c2)cc1OC	none
COc1ccc(C(=O)N2CC(=O)Nc3ccc(F)cc3C2c2ccccc2)cc1 (centres undefined)	Gli-Sufu antag 67.2 (no result: Mdm2-MdmX inh, Jurkat NFkB inh, 697 NFkB inh) | Gli antag conf inactive | SufuKO cytotox inactive | Wnt3a cs inactive
CC(C)C(=O)Nc1cc(S(=O)(=O)N2CCOCC2)ccc1N1CCCCC1	none (no result: KLF5 inhibitor, aSyn 5UTR inh)
NC(=O)c1ccc(N2CCN(S(=O)(=O)c3cccs3)CC2)c([N+](=O)[O-])c1	Gli-Sufu antag 56 (no result: KLF5 inhibitor, aSyn 5UTR inh) | Gli antag conf 65 | SufuKO cytotox inactive | Wnt3a cs 36
CCOC(=O)N1CCN(C2CCCN(C(=O)c3cccc(Cl)c3)C2)CC1 (centres undefined)	none
COc1ccc(S(=O)(=O)N2CCN(Cc3cccc(OC)c3)CC2)cc1	Gli-Sufu antag 62 | Gli antag conf inactive | SufuKO cytotox inactive | Wnt3a cs inactive
CC(=O)N1CCOc2ccc(S(=O)(=O)NC(C)c3ccccc3)cc21 (centres undefined)	Gli-Sufu antag 61 | Gli antag conf inactive | SufuKO cytotox inactive | Wnt3a cs inactive
Nn1c(SCC(=O)Nc2ccc(N3CCOCC3)cc2)nnc1-c1ccccc1F	none (no result: KLF5 inhibitor, aSyn 5UTR inh)
CC(C)[C@H]1COCCS(=O)(=O)N1Cc1ccccc1-c1ccccc1	none (no result: KLF5 inhibitor, Jurkat NFkB inh, aSyn 5UTR inh)
CCn1cc(CN2CCC(n3nccc3NC(=O)CCc3ccccc3)CC2)cn1	Gli-Sufu antag 83.5 | Gli antag conf inactive | SufuKO cytotox inactive | Wnt3a cs inactive
COc1cc2c(cc1OC)C(c1cccs1)N(C(=O)c1cccc(S(=O)(=O)N(C)C)c1)CC2 (centres undefined)	none
O=C(Nc1ccc(Br)cc1)c1ccc(F)c(S(=O)(=O)NCc2cccs2)c1	none | Gli antag conf 51.9 | SufuKO cytotox 43.4 | Wnt3a cs inactive
Cc1cc(C)n2nc(SCC3COc4ccccc4O3)nc2n1 (centres undefined)	Gli-Sufu antag 99 | Gli antag conf inactive | SufuKO cytotox inactive | Wnt3a cs inactive
COc1ccc(OCC(=O)NNC(=O)C(=O)N2CCCC2)cc1	none
CCOc1cccc(-c2c(C(=O)N/N=C(\C)c3ccccn3)nnn2-c2nonc2N)c1	Gli-Sufu antag 74.6, aSyn 5UTR inh 90.0 (no result: Mdm2-MdmX inh, Jurkat NFkB inh, 697 NFkB inh) | Gli antag conf 85.7 | SufuKO cytotox 50.9 | Wnt3a cs 87.6
CC(C)N(Cc1ccccc1)C(=O)CN1C(=O)NC(Cc2ccccc2)(c2ccccc2)C1=O (centres undefined)	none

Compound activity from PubChem BioAssay.
